# FEN1 inhibitor: qHTS Assay for the Inhibitors of Human Flap endonuclease 1 (FEN1); P39748; Recombinant FEN1 flap cleavage, fluorescence, 15 min; Potency, µM (series often up to 114 µM), most hits filed as inhibitors; 390,000 compounds, 0.35% hits; note: nearly all actives have a fitted effect of over 65% in size
#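 Reaction started by adding substrate (50 nM final) to 10 nM enzyme after 15 min room-temperature compound preincubation. Reads at 0 and 15 min, with data normalized and fitted to a four-parameter Hill equation.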
# Pol eta inh-1: qHTS for Inhibitors of Polymerase Eta. Potency, µM (titrated, usually from 114 µM), hits mostly inhibitors. 390,000 compounds, 1.2% hits. recombinant Pol eta, fluorescent DNA replication assay. DNA polymerase eta (Homo sapiens), Q9Y253. AID 588591, 2011
#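 Pol eta at 10 nM preincubated with compounds 15 min at room temperature; reaction started with fluorescent substrate (50 nM final) and read kinetically at 0 and 10 min.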
# WRN inhibitor: qHTS for Inhibitors of WRN Helicase | Bifunctional 3'-5' exonuclease/ATP-dependent helicase WRN (Homo sapiens), Q14191 | WRN helicase unwinding, fluorescent forked duplex, kinetic | Potency, µM (doses to about 114 µM), most hits filed as inhibitors | 360,000 compounds, 0.46% hits | AID 651768, 2012; note: nearly all actives have a fitted effect of over 55% in size
#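 Enzyme (20 nM final) and test compound sit together 15 min at room temperature before substrate addition. Substrate is a single-forked duplex oligonucleotide (100 nM) labelled with fluorophore and quencher, with 2 mM ATP; helicase unwinding raises red fluorescence, read kinetically.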
# Pol kappa inh-1: qHTS for Inhibitors of Polymerase Kappa; DNA polymerase kappa (Homo sapiens), Q9UBT6; purified Pol kappa, fluorescent DNA synthesis assay, 10 min; Potency, µM (highest dose often 107 µM), hits mostly inhibitors; 400,000 compounds, 0.53% hits; AID 588579, 2011
#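 Kinetic fluorescence screen: compound preincubated 15 min RT with 10 nM enzyme; 50 nM substrate (final) initiates; reads at 0/10 min.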
# Pol iota inh: qHTS for Inhibitors of Polymerase Iota | 390,000 compounds, 1% hits | Potency, µM (doses to about 115 µM), hits mostly inhibitors | Pol iota fluorescent replication assay, 10 min | DNA polymerase iota (Homo sapiens), Q9UNA4 | AID 588590, 2011
#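 Pol iota at 10 nM preincubated 15 min with compounds at room temperature; reaction started with fluorescent substrate, 50 nM final. Fluorescence read kinetically at 0 and 10 min; buffer-only wells as negative control.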
# POLB inh: qHTS Assay for Inhibitors of DNA Polymerase Beta. P06746. Pol beta primer extension/strand displacement, fluorescence kinetic. Potency, µM (series often up to 114 µM), most hits filed as inhibitors. 340,000 compounds, 1.3% hits. AID 485314, 2010
#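 Pol beta (10 nM) and compounds were preincubated 15 min at room temperature, then 50 nM substrate (final) started primer extension/strand displacement. Reads were taken at 0 and 10 min; concentration-response data were fitted to a four-parameter Hill equation.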
# GALK confirm: Confirmation Assay for Inhibitors of Human Galactokinase (GALK). shares compounds with Pol eta inh-1. purified GALK, Kinase-Glo ATP depletion luminescence. Potency, µM (series often up to 115 µM), usual class: inhibitors. 150 compounds, 70% hits. AID 2015, 2009
# Redox cycling: Confirmatory Assay for Inhibitors of Human Galactokinase (GALK): Phenol-HRP redox assay counterscreen | shares compounds with Pol eta inh-1 | Phenol red-HRP H2O2 redox cycling, absorbance 600 nm | Potency, µM (titrated, usually from 115 µM), hits mostly inhibitors | 150 compounds, 40% hits | AID 2035, 2009
# HEK293 viability: Secondary Assay for Inhibitors of Human Galactokinase (GALK): HEK-293 Cell Viability Assay; 170 compounds, 10% hits; HEK-293 viability, ATP luminescence (CellTiter-Glo), 24/48 h; Potency, µM (top dose mostly 46.1 µM), actives largely listed as inhibitors; shares compounds with Pol eta inh-1
# Pol kappa inh-2: qHTS for Inhibitors of Polymerase Kappa: Confirmatory Assay for Cherry-picked Compounds | Potency, µM, most hits filed as inhibitors | 920 compounds, 76% hits | purified Pol-kappa, fluorescent strand-displacement substrate | shares compounds with Pol eta inh-1
# Pol eta inh-2: qHTS for Inhibitors of Polymerase Eta: Confirmatory Assay for Cherry-picked Compounds; Pol eta primer extension, TAMRA/BHQ fluorescence, 10 min; Potency, µM, most hits filed as inhibitors; shares compounds with Pol eta inh-1; 2,600 compounds, 64% hits
# Hits are given with their value; i = inactive; ? = inconclusive; nt = no result shown; [ ] = another dose, or the depositor's remark. Rows were chosen to be rich in hits. Some 2.4% of all compounds tested hit in one or more screens of this group. Calls come from the whole dose curve; as a rule, active = well fitted curve in the direction sought with a large enough effect; inconclusive = small, poorly fitted or top-dose-only effect, or another doubt; inactive = no such curve, though single readings can be large; an effect the other way counts as inactive or inconclusive.
SMILES,FEN1 inhibitor,Pol eta inh-1,WRN inhibitor,Pol kappa inh-1,Pol iota inh,POLB inh,Pol eta inh-2,others
COc1ccc(C2=NN(c3nc(-c4ccccc4)c(CC(=O)O)s3)C(c3ccco3)C2)cc1 (stereo not drawn),i,28µM,?,?,?,22µM,?,Pol kappa inh-2=15
O=c1cc2nc(-c3ccccc3)nc(SCc3cccc(Br)c3)n2[nH]1,i,?,nt,i,i,?,nt,
CSc1ccc(/C=C2\CCn3c2nc2cc(C(=O)O)ccc2c3=O)cc1,?,50µM,i[11.6 µM],i,i,i,?,
Cc1nc(Nc2ccc(C(=O)O)cc2)nc(Nc2ccc(C(=O)O)cc2)c1[N+](=O)[O-],?,35µM,i[11.6 µM],?,45µM,i,38,
Oc1cc2cc(-c3csc(-c4ccc(F)cc4)n3)ccc2[nH]1,i,nt,nt,i,i,nt,nt,
O=C(Nc1nnc(S(=O)(=O)N2CCOCC2)s1)c1ccccc1,i,40µM,i[11.6 µM],?,?,?,?,Pol kappa inh-2=38
CSc1cccc(NC(=O)CC(c2ccc(F)cc2)N2Cc3ccccc3C2=O)c1 (stereo not drawn),i,i,nt,i,i,i,nt,
O=c1/c(=C/c2ccco2)sc2n1CN(c1ccccc1)CN=2,i,i,i,i,?,i,nt,
CS(=O)(=O)c1ccc(C(=O)OC2CCOC2=O)cc1[N+](=O)[O-] (stereo not drawn),i,20µM,i,i,?,?,37.9,
Cn1sc(=O)n(Cc2ccccc2)c1=O,nt,nt,nt,i,nt,nt,nt,
CCS(=O)(=O)C1=NSC2=NC(=O)/C(=C\c3ccc(OS(=O)(=O)c4ccccc4)c(OC)c3)C(=N)N21,i,40µM,i,i,i,?,nt,GALK confirm=47µM;Redox cycling=i;HEK293 viability=i
CC(C)CC(=O)N1C/C=C\C[C@@H](c2ccc(Cl)cc2)N(Cc2ccc(Cl)cc2)C(=O)[C@@H]1Cc1ccccc1,i,nt,nt,i,i,nt,nt,
O=C1COc2cc(S(=O)(=O)CCC(=O)N3CCN(c4ccccc4)CC3)c(Cl)cc2N1,i,i,nt,i,i,i,nt,
COc1ccc2c(c1)c(=O)oc1c(C)c(OC(C)C(=O)N[C@@H](Cc3c[nH]c4ccc(O)cc34)C(=O)O)ccc12 (stereo partly drawn),i,20µM,i[11.6 µM],?,?,?,47.8,
CCC(C)NC(=O)Cn1ncc2c(C)n(Cc3ccc(F)cc3)c(C)c2c1=O (stereo not drawn),i,i,nt,i,i,i,nt,
CC(=O)c1ccc(NC(=O)c2noc3c2CCC3)cc1,i,44.7µM,i[11.6 µM],?,25.1µM,15.8µM,?,
COCC(=O)Nc1sc2c(c1C(=O)OC)C(C(=O)OC)CC2 (stereo not drawn),i,i,i,i,i,i,nt,

# Compound activity from PubChem BioAssay.
